Structures can show the parent of a compound that is named as a salt. ± gives the uncertainty stated by the source.
test system: FLX1; assay: cell viability z-score within plate (CellTiter-Glo), mean of 3 biological replicates; higher = higher viability relative to plate (less growth inhibition); conditions: 2 µM; time (hr): 120
Description: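 FLX1 fibrolamellar carcinoma cells (DNAJB1-PRKACA fusion), 600 cells/well in 384-well plates, treated with a Selleck kinase inhibitor library (L1200) at 2 uM for 5 days (120 hr); viability by CellTiter-Glo. A z-score was computed within each plate and averaged over three biological replicates.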

`Cc1cc(Nc2nc(N[C@@H](C)c3ccc(F)cc3)c(C#N)cc2F)n[nH]1` and `CNC(=O)c1ccc(C)c(-n2c(C)cc(OCc3ccc(F)cc3F)c(Br)c2=O)c1` are within error of each other in “cell viability z-score within plate” value: 0.513 ± 0.61 for the first, 0.325 ± 0.62 for the second.

Compared with `Cc1cc(F)c(Nc2ncnc3cc(OCc4ccccc4)ccc23)cc1O`, `COc1cc2ncnc(Nc3ccc(O)c(Br)c3)c2cc1OC` is higher in “cell viability z-score within plate” value: -0.328 ± 0.22 for the first, 0.753 ± 0.38 for the second.

`CNC(=O)c1cc(Oc2ccc(NC(=O)Nc3ccc(Cl)c(C(F)(F)F)c3)cc2)ccn1` [Sorafenib Tosylate] and `Cc1ccc(F)c(NC(=O)Nc2ccc(-c3cccc4[nH]nc(N)c34)cc2)c1` [Linifanib (ABT-869)] are within error of each other in “cell viability z-score within plate” value: -0.335 ± 0.66 for the first, 0.077 ± 0.57 for the second.

`CCN(CC)CCNC(=O)c1c(C)[nH]c(/C=C2\C(=O)Nc3ccc(F)cc32)c1C` [Sunitinib Malate] and `CCN1CCN(Cc2ccc(C(=O)Nc3ccc(C)c(Oc4ccc5c(c4)CC(=O)N5)c3)cc2C(F)(F)F)CC1` are within error of each other in “cell viability z-score within plate” value: -0.049 ± 0.26 for the first, 0.226 ± 0.35 for the second.

`C[C@@H](N)[C@H]1CC[C@H](C(=O)Nc2ccncc2)CC1` and `O=C(O)[C@]1(Cc2cccc(Nc3nccs3)n2)CC[C@@H](Oc2cccc(Cl)c2F)CC1` are within error of each other in “cell viability z-score within plate” value: 0.0727 ± 0.19 for the first, -1.08 ± 1 for the second.

`CO[C@H]1C[C@@H]2CC[C@@H](C)[C@@](O)(O2)C(=O)C(=O)N2CCCC[C@H]2C(=O)O[C@H]([C@H](C)C[C@@H]2CC[C@@H](OP(C)(C)=O)[C@H](OC)C2)CC(=O)[C@H](C)/C=C(\C)[C@@H](O)[C@@H](OC)C(=O)[C@H](C)C[C@H](C)/C=C/C=C/C=C/1C` [Ridaforolimus (Deforolimus, MK-8669)] and `CNC(=O)CN1CCC(Oc2cc3c(Nc4cccc(Cl)c4F)ncnc3cc2OC)CC1` [Sapitinib (AZD8931)] are within error of each other in “cell viability z-score within plate” value: -0.102 ± 0.36 for the first, 0.472 ± 0.47 for the second.

`C=CC(=O)Nc1cc(Nc2nccc(-c3cn(C)c4ccccc34)n2)c(OC)cc1N(C)CCN(C)C` [Osimertinib (AZD9291)] and `O=C(NCc1ccccc1)c1csc(Nc2ccncn2)n1` [Thiazovivin] are within error of each other in “cell viability z-score within plate” value: -0.225 ± 0.34 for the first, -0.686 ± 0.81 for the second.

`CN1CC[C@H](c2c(O)cc(O)c3c(=O)cc(-c4ccccc4Cl)oc23)[C@H](O)C1` [Flavopiridol HCl] and `COC(=O)c1ccc2c(c1)NC(=O)/C2=C(\Nc1ccc(N(C)C(=O)CN2CCN(C)CC2)cc1)c1ccccc1` [Nintedanib (BIBF 1120)] are within error of each other in “cell viability z-score within plate” value: 0.894 ± 0.42 for the first, 0.242 ± 0.43 for the second.

`CC[C@H](CO)Nc1nc(NCc2ccccc2)c2ncn(C(C)C)c2n1` [Roscovitine (Seliciclib,CYC202)] and `CCN1CCN(Cc2ccc(Nc3ncc(F)c(-c4cc(F)c5nc(C)n(C(C)C)c5c4)n3)nc2)CC1` are within error of each other in “cell viability z-score within plate” value: 0.283 ± 0.3 for the first, 0.939 ± 0.8 for the second.

Going from `N#CCNC(=O)c1ccc(-c2ccnc(Nc3ccc(N4CCOCC4)cc3)n2)cc1` [Momelotinib (CYT387)] to `CCn1c(=O)c(-c2ccc(-c3cncs3)cc2Cl)cc2cnc(Nc3ccc(N4CCN(C)CC4)cc3)nc21`, the “cell viability z-score within plate” value rises from -1.97 ± 1 to 0.491 ± 0.12.

Going from `COc1cc(Nc2c(C#N)cnc3cc(OCCCN4CCN(C)CC4)c(OC)cc23)c(Cl)cc1Cl` [Bosutinib (SKI-606)] to `Cc1ccc(C(=O)Nc2ccc(CN3CCN(C)CC3)c(C(F)(F)F)c2)cc1C#Cc1cnc2cccnn12`, the “cell viability z-score within plate” value falls from 0.309 ± 0.56 to -1.09 ± 0.7.

In the case of `Cc1nc(NC(=O)N2CCC[C@H]2C(N)=O)sc1-c1ccnc(C(C)(C)C(F)(F)F)c1` [Alpelisib (BYL719)], the “cell viability z-score within plate” value is reported as 0.524 ± 0.28.

From the supplement of paper PMC9925115
